Results as given in PubChem BioAssay (Tox21).
Records with an inconclusive call do not appear. Active and inactive are the calls of the source. Unless noted, calls come from the whole dose curve; as a rule, active = well fitted curve in the direction sought with a large enough effect in the repeat runs; inconclusive = weak or mixed curves; inactive = no such curve, though single readings can be large; an effect the other way counts as inactive or inconclusive.

Legend:
[1] = A CellTox Green Cytotoxicity Assay to monitor cytotoxicity in HEK293 cells - 16 hour (AID 1224888); note: nearly all actives have a fitted effect of over 35% in size
Outline: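 HEK293 cells, 600/well, were preincubated 5 hours and then exposed to compounds at 37 C for up to 40 hours. A cell-impermeant cyanine dye staining dead-cell DNA was read by fluorescence at 0, 8, 16, 24, 32 and 40 h time points.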

[2] = qHTS RealTime-Glo MT Cell Viability Assay in HepG2 cells - 0 hour (AID 1224889); note: nearly all actives have a fitted effect of over 50% in size
Outline: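 Real-time, nonlytic viability: 600 HepG2 cells/well mixed with NanoLuc enzyme plus prosubstrate; 5 h settle, compound (DMSO) added by pintool; luminescence monitored over 40 h at 37 C.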

[3] = A CellTox Green Cytotoxicity Assay to monitor cytotoxicity in HepG2 cells - 8 hour (AID 1224890); note: nearly all actives have a fitted effect of over 45% in size
Outline: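 HepG2 cells, 600/well, preincubated 5 h with CellTox Green dye, then exposed to Tox21 compounds in DMSO at 37 C for up to 40 h. Dead-cell DNA fluorescence read at the indicated time point.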

[4] = qHTS assay to identify small molecule antagonists of the estrogen receptor alpha (ER-alpha) signaling pathway using the BG1 cell line in the presence of 0.1 nM 17-beta-estradiol - cell viability counter screen (AID 1259241); note: nearly all actives have a fitted effect of over 40% in size
Outline: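 Measures cytotoxicity alongside the ER-alpha antagonist readout: VM7Luc4E2 cells, charcoal-stripped serum, 0.1 nM 17beta-estradiol final, 22 hr compound incubation at 37C, CellTiter-Fluor fluorescence.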

[5] = qHTS assay to identify small molecule antagonists of the androgen receptor (AR) signaling pathway using the MDA cell line in the presence of 0.5 nM R1881 - cell viability counter screen (AID 1259242); note: nearly all actives have a fitted effect of over 45% in size
Outline: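 MDA-kb2 cells (MMTV-luciferase, AR/GR responsive) were treated with compounds plus 0.5 nM R1881 (final) for 16 hr at 37C, 0% CO2. Viability was then read in the same wells as live-cell protease fluorescence (CellTiter-Fluor, 30 min).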

[6] = qHTS assay to identify small molecule HDAC inhibitors (AID 1259364); note: top concentration of the series differs between compounds; nearly all actives have a fitted effect of over 45% in size
Outline: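 Wild-type HCT-116 cells, plated overnight at 37 C, exposed to compounds 2 hr at 37 C; luminogenic HDAC-Glo substrate then added 30 min at room temperature. Luminescence reports relative endogenous class I/II HDAC activity.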

[7] = qHTS assay to identify small molecule HDAC inhibitors - cell viability counter screen (AID 1259365); note: series mostly up to about 92 µM; nearly all actives have a fitted effect of over 50% in size
Outline: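 Following a 2hr exposure of overnight-plated wild-type HCT-116 cells to DMSO-delivered compounds, CellTiter-Glo was added and luminescence recorded after 30min at room temperature.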

[8] = qHTS assay to identify small molecule agonists of the sonic hedgehog signaling (Shh) pathway - cell viability counter screen (AID 1259366); note: nearly all actives have a fitted effect of over 50% in size
Outline: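 After a 4hr attachment at 37C, NIH/3T3 cells bearing an integrated Gli1-driven luciferase reporter were dosed with compounds. Treatment lasted 24hr, with the final hour including CellTiter-Fluor for a fluorescence viability measurement.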

[9] = qHTS assay to identify small molecule antagonists of the sonic hedgehog signaling (Shh) pathway - cell viability counter screen (AID 1259367); note: nearly all actives have a fitted effect of over 55% in size
Outline: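 Seed 3T3 Gli1-Luc cells at 2,000 per well; incubate 4 hr; add compound in DMSO, then conditioned medium; incubate at 37C with 5% CO2; add CellTiter-Fluor after 23 hr; read fluorescence 1 hr later.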

[10] = qHTS assay to identify small molecule agonists of the sonic hedgehog signaling (Shh) pathway (AID 1259368; calls by dose curve;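 note: NIH/3T3-derived 3T3Gli1-Luc cells carrying a stable Gli1-driven firefly luciferase reporter; series mostly up to about 92 µM; nearly all actives have a fitted effect of over 15% in size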)
Outline: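 NIH/3T3-derived 3T3Gli1-Luc cells with stably integrated Gli1-driven firefly luciferase, 2,000 cells/well, compounds added after 4 hr. Incubated 24 hr at 37C, 5% CO2; luminescence read after 30 min with luciferase reagent at room temperature.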

[11] = qHTS assay to identify small molecule antagonists of the sonic hedgehog signaling (Shh) pathway (AID 1259369; calls by dose curve; note: nearly all actives have a fitted effect of over 45% in size)
Outline: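 NIH/3T3-derived Gli1-Luc reporter cells plated 4 h, dosed with compound, then stimulated with conditioned medium for 24 h at 37 C. Firefly luciferase luminescence read after 30 min with detection reagent at room temperature.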

[12] = target: Estrogen receptor beta (Homo sapiens) (UniProt Q92731); assay: qHTS assay to identify small molecule antagonists of the estrogen receptor beta (ER-beta) signaling pathway (AID 1259378; active = well fitted inhibition curve with a large enough effect in the signal ratio in the repeat runs, not every such curve was filed as active; the % refers to the signal ratio)
Sequence of Estrogen receptor beta (Homo sapiens) (Q92731 whole entry, looked up): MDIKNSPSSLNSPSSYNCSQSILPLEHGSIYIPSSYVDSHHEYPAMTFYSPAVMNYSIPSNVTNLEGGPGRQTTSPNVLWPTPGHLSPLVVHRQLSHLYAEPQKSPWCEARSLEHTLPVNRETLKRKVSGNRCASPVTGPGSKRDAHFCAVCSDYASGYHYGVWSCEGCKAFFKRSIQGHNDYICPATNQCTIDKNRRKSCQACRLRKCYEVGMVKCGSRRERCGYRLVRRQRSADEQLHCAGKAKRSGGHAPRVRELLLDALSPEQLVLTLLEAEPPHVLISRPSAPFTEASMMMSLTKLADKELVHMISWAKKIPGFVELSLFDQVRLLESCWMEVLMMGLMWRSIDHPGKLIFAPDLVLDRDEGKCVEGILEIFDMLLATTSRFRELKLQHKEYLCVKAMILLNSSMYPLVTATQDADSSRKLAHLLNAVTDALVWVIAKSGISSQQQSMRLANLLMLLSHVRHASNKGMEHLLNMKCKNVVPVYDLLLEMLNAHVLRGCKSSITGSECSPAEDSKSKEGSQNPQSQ
Outline: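 ER-beta-UAS-bla HEK293T cells in 2% charcoal-stripped FBS medium treated with compound plus 1nM final 17-beta-estradiol for 16 hr at 37C. Beta-lactamase reporter read by FRET substrate fluorescence after 2 hours at room temperature.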

[13] = qHTS assay to identify small molecule agonists of the androgen receptor (AR) signaling pathway in the presence of an antagonist - cell viability counter screen (AID 1259379);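 note: MDA-kb2 human breast cancer cells carrying an MMTV luciferase reporter; series mostly up to about 92 µM; nearly all actives have a fitted effect of over 25% in size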
Outline: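 MDA-kb2 cells (MMTV-luciferase, AR/GR), 3,000/well, 5 h attachment, then 3.0 µM nilutamide (final) and compounds at 15 concentrations. Viability by CellTiter-Fluor fluorescence after 16 h at 37 °C, 0% CO2, in the reporter wells.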

[14] = qHTS assay to identify small molecule agonists of the estrogen receptor beta (ER-beta) signaling pathway - cell viability counter screen (AID 1259380); note: nearly all actives have a fitted effect of over 30% in size
Outline: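 ER-beta-UAS-bla HEK293T cells in medium with 2% charcoal-stripped FBS, pre-incubated 6 hr, then treated 16 hr at 37C. Cytotoxicity read in the same wells by CellTiter-Glo luminescence after 30 min at room temperature.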

[15] = qHTS assay to identify small molecule antagonists of the estrogen receptor beta (ER-beta) signaling pathway - cell viability counter screen (AID 1259382); note: series mostly up to about 92 µM; nearly all actives have a fitted effect of over 55% in size
Outline: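 ER-beta-UAS-bla HEK293T cells in 2% charcoal-stripped FBS medium, treated with compound plus 1 nM 17-beta-estradiol for 16 h at 37C. Viability read by CellTiter-Glo luminescence after 30 min at room temperature in the same wells.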

[16] = qHTS assay to identify small molecule phospholipidosis (PLD) inducers (AID 1259344; active = well fitted curve in the direction sought with a large enough effect; an effect the other way counts as inactive or inconclusive)
Outline: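 Quantitative HTS in HepG2: compound plus LipidTOX Red dye for 24 h, paraformaldehyde fixation with Hoechst 33342, widefield high-content imaging; amiodarone as positive and DMSO as negative control.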

[17] = target: Estrogen receptor beta (Homo sapiens) (UniProt Q92731); assay: qHTS assay to identify small molecule agonists of the estrogen receptor beta (ER-beta) signaling pathway (AID 1259377; active = well fitted activation curve with a large enough effect in the signal ratio in the repeat runs, not every such curve was filed as active; the % refers to the signal ratio)
Outline: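 In HEK293T cells bearing a UAS-beta-lactamase reporter under ER-beta control, DMSO-delivered compounds were incubated for 16 hr at 37C. Activity was detected as fluorescence 2 hours after LiveBLAzer B/G FRET substrate addition.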

[18] = target: Androgen receptor (Homo sapiens) (UniProt P10275); assay: qHTS assay to identify small molecule antagonists of the androgen receptor (AR) signaling pathway using the MDA cell line in the presence of 0.5 nM R1881 (AID 1259243); note: nearly all actives have a fitted effect of over 50% in size
Sequence of Androgen receptor (Homo sapiens) (P10275 whole entry, looked up): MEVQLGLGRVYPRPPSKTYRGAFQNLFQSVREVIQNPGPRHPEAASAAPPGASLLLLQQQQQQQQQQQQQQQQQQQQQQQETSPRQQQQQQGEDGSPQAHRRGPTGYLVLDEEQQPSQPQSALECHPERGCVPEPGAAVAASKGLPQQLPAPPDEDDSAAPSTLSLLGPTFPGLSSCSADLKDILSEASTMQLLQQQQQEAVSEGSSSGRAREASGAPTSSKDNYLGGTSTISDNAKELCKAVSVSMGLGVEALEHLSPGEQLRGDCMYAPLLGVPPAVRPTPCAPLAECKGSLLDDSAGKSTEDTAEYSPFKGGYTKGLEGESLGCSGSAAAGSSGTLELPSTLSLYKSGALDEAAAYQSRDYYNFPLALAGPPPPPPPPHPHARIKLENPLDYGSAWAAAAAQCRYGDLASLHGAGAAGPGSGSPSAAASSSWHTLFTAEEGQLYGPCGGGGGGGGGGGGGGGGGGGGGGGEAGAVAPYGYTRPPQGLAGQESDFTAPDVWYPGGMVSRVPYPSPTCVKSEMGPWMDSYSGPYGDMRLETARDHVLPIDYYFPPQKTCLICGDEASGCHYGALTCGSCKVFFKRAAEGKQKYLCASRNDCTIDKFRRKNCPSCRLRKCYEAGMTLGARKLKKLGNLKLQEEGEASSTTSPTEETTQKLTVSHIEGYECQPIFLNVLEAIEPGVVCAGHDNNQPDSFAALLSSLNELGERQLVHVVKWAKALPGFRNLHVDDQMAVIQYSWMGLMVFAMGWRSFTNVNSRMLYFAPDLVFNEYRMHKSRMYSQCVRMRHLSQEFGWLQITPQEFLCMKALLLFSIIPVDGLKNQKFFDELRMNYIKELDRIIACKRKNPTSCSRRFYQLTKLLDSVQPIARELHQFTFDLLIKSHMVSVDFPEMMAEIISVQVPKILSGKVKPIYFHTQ
Outline: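 MDA-kb2 cells (MMTV-luciferase, responsive to AR and GR) at 3,000/well, rested 5 h at 37C, 0% CO2, then given compounds plus 0.5 nM R1881 (final) for 16 hr. Luciferase read with ONE-Glo after 30 min at room temperature.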

[19] = target: Estrogen receptor (Homo sapiens) (UniProt P03372); assay: qHTS assay to identify small molecule antagonists of the estrogen receptor alpha (ER-alpha) signaling pathway using the BG1 cell line in the presence of 0.1 nM 17-beta-estradiol (AID 1259244); note: nearly all actives have a fitted effect of over 50% in size
Sequence of Estrogen receptor (Homo sapiens) (P03372 whole entry, looked up): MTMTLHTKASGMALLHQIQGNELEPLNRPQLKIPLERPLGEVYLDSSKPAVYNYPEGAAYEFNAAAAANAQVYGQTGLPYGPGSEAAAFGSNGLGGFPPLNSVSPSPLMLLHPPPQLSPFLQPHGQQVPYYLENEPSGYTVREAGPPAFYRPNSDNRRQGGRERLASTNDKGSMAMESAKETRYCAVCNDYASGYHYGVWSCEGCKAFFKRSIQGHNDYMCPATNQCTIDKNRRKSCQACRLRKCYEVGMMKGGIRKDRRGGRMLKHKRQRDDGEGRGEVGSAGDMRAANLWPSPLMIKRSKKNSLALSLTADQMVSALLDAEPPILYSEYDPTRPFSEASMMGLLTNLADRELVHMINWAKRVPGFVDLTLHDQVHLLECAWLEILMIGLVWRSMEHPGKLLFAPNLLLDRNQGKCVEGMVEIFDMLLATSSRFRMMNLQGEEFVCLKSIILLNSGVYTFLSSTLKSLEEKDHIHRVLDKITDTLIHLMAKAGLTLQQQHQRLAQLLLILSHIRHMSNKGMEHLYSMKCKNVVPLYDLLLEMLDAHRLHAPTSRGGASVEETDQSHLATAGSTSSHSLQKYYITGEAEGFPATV
Outline: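 VM7Luc4E2 cells (endogenous full-length ER-alpha, 4×ERE-luciferase), kept 5 days in phenol red-free, charcoal-stripped FBS medium; 4,000 cells/well. Compounds added with 0.1 nM (final) 17beta-estradiol, 22 hr at 37C; luminescence read with ONE-Glo after 30 min.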

[20] = target: Androgen receptor (Homo sapiens) (UniProt P10275); assay: qHTS assay to identify small molecule agonists of the androgen receptor (AR) signaling pathway in the presence of an antagonist (AID 1259381; calls by dose curve; note: nearly all actives have a fitted effect of over 15% in size)
Outline: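 MDA-kb2 cells carrying MMTV-luciferase (AR/GR responsive), 3,000 cells/well, co-treated with 3.0 uM nilutamide final. Compounds at 15 concentrations, 16 hr at 37C without CO2. Luciferase luminescence read after 30 min with ONE-Glo.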
% is set by controls: 0 for no effect and ±100 for the full control effect.

c1cc2ccc3ccc4ccc5cccc6c(c1)c2c3c4c56
inactive: activity change [1] -11.1% [at 2.72 µM, stronger effect = higher value] | activity change, negative = cytotoxicity [2] 3.24% [at 2.72 µM] | cytotoxicity increase [3] -16.5% [at 2.72 µM] | activity change, negative = cytotoxicity [4] 10.7% [at 3.27 µM] | viability change, negative = cytotoxic [5] 1.62% [at 3.26 µM] | activity change, negative = inhibition [6] -0.743% [at 3.27 µM] | activity change, negative = cytotoxicity [7] 2.08% [at 3.27 µM] | viability change, negative = cytotoxic [8] 2.39% [at 3.27 µM] | viability change, negative = cytotoxic [9] -2.17% [at 3.27 µM] | activity change [10] 0.83% [at 3.27 µM] | activity change, negative = inhibition [11] 17.2% [at 3.27 µM] | activity, negative = inhibition [12] 4.07% [at 3.27 µM] | activity change, negative = cytotoxicity [13] 2.9% [at 3.27 µM] | activity change, negative = cytotoxicity [14] 0.89% [at 3.32 µM] | activity change, negative = cytotoxicity [15] -0.247% [at 3.27 µM]

CCCOc1ccc(C(=O)OCCN(CC)CC)cc1N
inactive: Potency [1] | Potency [2] | Potency [3] | outcome [4] | outcome [5] | Potency [16] | outcome [7] | outcome [8] | outcome [9] | outcome [10] | Potency [11] | Potency [17] | outcome [12] | outcome [13] | Potency [14] | outcome [15]

CCCCCCCCCCCCCCCC/C=C/C1CC(=O)OC1=O (stereo not given)
inactive: Potency [1] | Potency [2] | Potency [3] | outcome [4] | outcome [5] | Potency [6] | outcome [7] | outcome [8] | outcome [9] | outcome [10] | Potency [17] | outcome [12] | outcome [13] | Potency [14] | outcome [15]

CCCCCCCCCCCCCCCCN(C)C
inactive: activity change [1] 0.327% [at 6.97 µM, stronger effect = higher value] | activity change, negative = cytotoxicity [2] 4.22% [at 6.97 µM] | activity change, negative = cytotoxicity [4] 8.65% [at 8.39 µM] | viability change, negative = cytotoxic [5] 0.99% [at 8.39 µM] | activity, negative = inhibition [18] 15.5% [at 8.39 µM] | activity change, negative = inhibition [19] 15.1% [at 8.39 µM] | activity change, negative = cytotoxicity [7] 1.52% [at 8.39 µM] | viability change, negative = cytotoxic [8] 4.7% [at 8.39 µM] | viability change, negative = cytotoxic [9] 2.16% [at 8.39 µM] | activity change [10] -0.702% [at 8.39 µM] | activity change, negative = inhibition [11] -28.7% [at 8.39 µM] | activation [17] -2.39% [at 8.39 µM] | activity, negative = inhibition [12] 3.25% [at 8.39 µM] | activity change, negative = cytotoxicity [13] 0.395% [at 8.39 µM] | activity change, negative = cytotoxicity [14] 3.62% [at 8.39 µM] | activation [20] -0.033% [at 8.39 µM] | activity change, negative = cytotoxicity [15] 6.11% [at 8.39 µM]

CCCCCCCCOCCC#N
inactive: Potency [1] | Potency [2] | Potency [3] | outcome [4] | outcome [5] | Potency [6] | outcome [7] | outcome [8] | outcome [9] | outcome [10] | Potency [11] | Potency [17] | outcome [13] | Potency [14] | outcome [15]

Cc1ccc(O)c(C(=O)c2ccccc2)c1
inactive: Potency [1] | Potency [2] | Potency [3] | outcome [4] | outcome [5] | Potency [6] | outcome [7] | outcome [8] | outcome [9] | outcome [10] | Potency [11] | outcome [13] | Potency [14] | outcome [20] | outcome [15]

O=c1c(O)c(O)c1=O
inactive: Potency [1] | Potency [2] | Potency [3] | outcome [4] | outcome [5] | Potency [6] | outcome [7] | outcome [8] | outcome [9] | outcome [10] | Potency [11] | outcome [13] | Potency [14]

CC(C)C[P+](C)(CC(C)C)CC(C)C
inactive: Potency [1] | Potency [2] | Potency [3] | outcome [4] | outcome [5] | outcome [19] | outcome [7] | outcome [8] | outcome [9] | outcome [12] | outcome [13] | Potency [14] | outcome [15]

CCCCCC(CC)OC(=O)CCCOc1ccc(Cl)cc1Cl (stereo not given)
inactive: Potency [1] | Potency [2] | Potency [3] | outcome [4] | outcome [5] | Potency [6] | outcome [7] | outcome [8] | outcome [9] | outcome [10] | Potency [11] | Potency [17] | outcome [12] | outcome [13] | Potency [14] | outcome [15]
